In PubChem BioAssay AID1159580 (chemical genetic matrix, 2015):
“And” between values parts separate entries of the source, which are not always exact repeats. Equal values may be shown once. Among all 5,500 compounds or so, about 2,000 (36%) were called active. Roughly 18% stayed inconclusive and do not appear here. Rule as the data show it: active = normalized growth mostly below about 0.91 (no sharp cut-off); inconclusive = no clear call, values can overlap the other calls; inactive = mostly above about 0.92. The list shows a part of the results.

Assay: chemical genetic growth profiling, strain panel (AID 1159580);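 also: tested at 20 µM; growth read once vehicle control cultures reached saturation at 30 °C; 1 = growth at the plate median or of vehicle wells; lower values mean less growth of the strain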
Details: S. cerevisiae deletion strains, growth OD

Measured: normalized growth

CC1(C)C2CC[C@]3(C)C(C(=O)C=C4[C@@H]5C[C@@](C)(C(=O)O)CC[C@]5(C)CC[C@]43C)[C@@]2(C)CC[C@@H]1OC(=O)CCC(=O)O (stereo partly drawn)
inactive: locus YAL021C, strain ccr4, hits give low values 0.968 | locus YAL026C, strain drs2, hits give low values 0.981 | locus YAL030W, strain snc1, hits give low values 1 | locus YBL061C, strain skt5, hits give low values 0.99 | locus YBR009C, strain hhf1, hits give low values 1 | locus YBR021W, strain FUR4, hits give low values 0.981 | locus YBR023C, strain chs3, hits give low values 0.983 | locus YBR171W, strain sec66, hits give low values 0.975 | locus YBR229C, strain ROT2, hits give low values 1 | locus YBR231C, strain swc5, hits give low values 0.996 | locus YBR279W, strain paf1, hits give low values 0.976 | locus YCL011C, strain gbp2, hits give low values 0.963 | locus YCL016C, strain dcc1, hits give low values 0.979 | locus YCL029C, strain bik1, hits give low values 0.973 | locus YCL069W, strain vba3, hits give low values 1.02 | locus YCR088W, strain abp1, hits give low values 0.985 | locus YDL005C, strain med2, hits give low values 0.994 | locus YDL035C, strain GPR1, hits give low values 0.968 | locus YDL040C, strain nat1, hits give low values 0.988 | locus YDL074C, strain BRE1, hits give low values 1.02 | locus YDL101C, strain DUN1, hits give low values 1 | locus YDL134C, strain PPH21, hits give low values 0.966 | locus YDL185W, strain tfp1, hits give low values 0.958 | locus YDL192W, strain arf1, hits give low values 0.989 | locus YDR001C, strain nth1, hits give low values 0.983 | locus YDR069C, strain doa4, hits give low values 0.938 | locus YDR101C, strain arx1, hits give low values 0.994 | locus YDR137W, strain rgp1, hits give low values 0.911 | locus YDR159W, strain sac3, hits give low values 0.909 | locus YDR162C, strain NBP2, hits give low values 0.954 | locus YDR195W, strain ref2 1 | locus YDR297W, strain sur2, hits give low values 0.995 | locus YDR318W, strain mcm21, hits give low values 0.972 | locus YDR334W, strain swr1, hits give low values 0.991 | locus YDR335W, strain msn5, hits give low values 0.979 | locus YDR388W, hits give low values 1 | locus YDR392W, strain spt3, hits give low values 0.873 | locus YDR502C, strain sam2, hits give low values 0.99 | locus YEL003W, strain gim4, hits give low values 0.992 | locus YEL037C, strain rad23, hits give low values 0.986 | locus YEL061C, strain CIN8 (second series), hits give low values 0.988 | locus YEL061C, strain CIN8, hits give low values 0.999 | locus YER015W, strain faa2, hits give low values 0.989 | locus YER016W, strain bim1, hits give low values 0.975 | locus YER110C, hits give low values 0.982 | locus YER111C, strain swi4, hits give low values 0.968 | locus YER155C, strain BEM2 (second series), hits give low values 1.02 | locus YER155C, strain BEM2, hits give low values 1 | locus YER167W, strain BCK2, hits give low values 0.99 | locus YFR010W, strain ubp6, hits give low values 1.01 | locus YGL078C, strain dbp3, hits give low values 0.98 | locus YGL086W, strain mad1, hits give low values 0.999 | locus YGL167C, strain pmr1, hits give low values 0.987 | locus YGL173C, strain kem1, hits give low values 0.999 | locus YGL227W, strain vid30, hits give low values 0.982 | locus YGL240W, strain doc1, hits give low values 0.992 | locus YGL248W, strain PDE1, hits give low values 1.02 | locus YGL253W, strain hxk2, hits give low values 0.963 | locus YGR078C, strain PAC10, hits give low values 1.03 | locus YGR135W, strain pre9, hits give low values 0.96 | locus YGR229C, strain SMI1, hits give low values 0.999 | locus YGR252W, strain gcn5, hits give low values 1.04 | locus YHR013C, strain ard1, hits give low values 0.995 | locus YHR027C, strain rpn1, hits give low values 1 | locus YHR030C, strain SLT2, hits give low values 0.984 and 1.06 | locus YHR079C, strain IRE1 (second series), hits give low values 0.979 | locus YHR079C, strain IRE1, hits give low values 1.08 | locus YHR094C, strain hxt1, hits give low values 0.987 | locus YHR129C, strain ARP1, hits give low values 0.991 | locus YHR142W, strain chs7, hits give low values 0.955 | locus YHR200W, strain rpn10, hits give low values 0.958 | locus YIL066C, strain RNR3, hits give low values 0.983 | locus YIL073C, strain SPO22, hits give low values 0.91 | locus YIL125W, strain kgd1, hits give low values 1 | locus YIR030C, strain dcg1, hits give low values 0.98 | locus YJL092W, strain hpr5, hits give low values 1 | locus YJL095W, strain BCK1 (second series), hits give low values 1 | locus YJL095W, strain BCK1, hits give low values 1.03 | locus YJL115W, strain asf1, hits give low values 0.983 | locus YJL129C, strain trk1, hits give low values 0.936 | locus YJL134W, strain LCB3, hits give low values 0.99 | locus YJL154C, strain vps35, hits give low values 0.987 | locus YJL164C, strain tpk1, hits give low values 0.982 | locus YJL166W, strain qcr8, hits give low values 0.999 | locus YJL168C, strain set2, hits give low values 0.997 | locus YJL187C, strain SWE1 (second series), hits give low values 1.02 | locus YJR043C, strain POL32, hits give low values 1.01 | locus YJR066W, strain TOR1, hits give low values 1.01
